# From PubChem BioAssay (NCATS)
# A number with no mark means an inactive call. Results filed as inconclusive are left out. Active and inactive are the calls of the source. Unless noted, calls come from the whole dose curve; as a rule, active = well fitted curve in either direction with a large enough effect (not every such curve was filed as active); inconclusive = small, poorly fitted or top-dose-only effect, or another doubt; inactive = flat fitted curve, though single readings scatter.
# Assays:
# [1] = AP1 Signaling Pathway (AID 357); settings: ME-180 AP-1-bla reporter, EGF-induced, beta-lactamase ratio, 5 h; at 17.2 µM (top of the series) unless noted; note: % is set by controls: 0 for no effect and ±100 for the full control effect
# How it was run: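 AP-1-bla ME-180 cells with beta-lactamase reporter under AP-1 response element, stimulated with EC50 EGF; compounds titrated, 5 hours at 37 degrees Celsius. CCF4 read at 460/530 nm ratio; positive and negative modulators judged by AC50.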
# [2] = NFAT Signaling Pathway (AID 444); settings: Jurkat NFAT-bla M1, carbachol, beta-lactamase ratio, 5 h; at 17.2 µM (top of the series) unless noted;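 note: carbachol stimulus at about its EC50 of 1 µM final; % is set by controls: 0 for no effect and ±100 for the full control effect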
# How it was run: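 Read-out: CCF4 FRET ratio (460 nm/530 nm) after 1 h RT dye loading, used for %activity and AC50 from titration series. Cells: Jurkat NFAT-β-lactamase/M1 line, treated with compound plus 1 uM carbachol for 5 h, 37 °C.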
# [3] = Stat Signaling Pathway (AID 446); settings: ME-180 SIE beta-lactamase reporter, IL-6 stimulated, 5 h; at 17.2 µM (top of the series) unless noted;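 note: ME-180 cervical cancer cells given 40 pM IL-6 alongside compound; SIE-controlled beta-lactamase reporter measured as 460/530 nm FRET emission ratio; % is set by controls: 0 for no effect and ±100 for the full control effect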
# How it was run: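 Screening format detects activators and inhibitors alike: ME-180 SIE-bla cells stimulated at 40 pM IL-6 for 5 hrs with compound, then dual-emission beta-lactamase read at 405 nm excitation.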
# [4] = molecular target: Glucocorticoid receptor (Homo sapiens) (UniProt P04150); assay: GR-GFP Redistribution (AID 450;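 active = compounds whose dose series gives a full or clear partial fitted curve of increased nuclear translocation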; note: potency is the fitted concentration of half-maximal effect)
# [5] = qHTS Assay for Identification of Small Molecule Agonists for Hypoxia Response Element Signaling Pathway (AID 914; active = well fitted activation curve with a large enough effect in the signal ratio, with a control signal flat, not every such curve was filed as active; the % refers to the signal ratio; note: potency is the fitted concentration of half-maximal effect; for activation: % of control where 0% means no effect); settings: ME-180 (cervical carcinoma) HRE-bla reporter, beta-lactamase ratio, CoCl2, 17 h; activation: hits give high values
# How it was run: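 In Opti-MEM containing 0.5% dialyzed FBS and 10 mM HEPES, ME-180 HRE-bla cells received a compound titration and EC50 CoCl2. They were incubated 17 hours, then CCF4-loaded 2.5 hours at room temperature before ratio reading.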
# Sequence of Glucocorticoid receptor (Homo sapiens) (P04150 whole entry, looked up): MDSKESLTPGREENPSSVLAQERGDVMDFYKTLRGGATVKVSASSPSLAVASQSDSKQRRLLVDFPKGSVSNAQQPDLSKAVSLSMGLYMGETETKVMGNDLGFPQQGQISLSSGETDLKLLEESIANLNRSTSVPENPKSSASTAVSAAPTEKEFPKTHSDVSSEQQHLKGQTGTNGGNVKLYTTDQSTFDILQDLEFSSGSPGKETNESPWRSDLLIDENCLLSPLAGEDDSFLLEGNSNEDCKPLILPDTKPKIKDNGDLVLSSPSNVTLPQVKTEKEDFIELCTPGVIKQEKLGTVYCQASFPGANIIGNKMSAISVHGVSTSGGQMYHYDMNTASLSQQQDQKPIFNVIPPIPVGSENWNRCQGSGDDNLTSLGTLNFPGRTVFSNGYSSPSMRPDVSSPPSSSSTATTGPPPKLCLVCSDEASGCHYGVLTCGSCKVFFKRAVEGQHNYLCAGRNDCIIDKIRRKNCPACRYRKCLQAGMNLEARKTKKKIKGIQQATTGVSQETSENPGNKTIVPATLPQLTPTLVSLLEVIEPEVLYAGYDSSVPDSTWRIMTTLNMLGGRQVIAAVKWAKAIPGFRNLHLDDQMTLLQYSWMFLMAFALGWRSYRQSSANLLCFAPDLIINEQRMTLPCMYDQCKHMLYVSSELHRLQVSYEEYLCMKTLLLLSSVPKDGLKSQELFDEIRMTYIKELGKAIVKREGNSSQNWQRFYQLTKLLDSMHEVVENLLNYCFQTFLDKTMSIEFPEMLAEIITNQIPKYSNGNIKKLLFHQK
Compound,"activity change, negative = inhibition [1]","activity change, negative = inhibition [2]","activity, negative = inhibition [3]",Potency [4],activation [5],Potency [5]
COc1cc(-c2cc(C(F)(F)F)n3ncc(C(=O)O)c3n2)cc(OC)c1OC,3.69%,3.34%,1.42%,> 20.6 µM,13.9%,
Cn1ccnc1SCCC#N,-0.27%,-6.48%,5.85%,> 20.6 µM,14%,
COc1ccc(C(=O)C2CCCCC2=O)cc1 (stereo not given),2.34%,-0.888%,8.28%,> 20.6 µM,5.32%,
COc1ccc(C2=Nn3c(nnc3-c3ccccn3)SC2)cc1OC,-18.1%,23.1%,-0.925%,> 20.6 µM,-20.2%,
CC(C)c1nc(N2CCOCC2)c(C#N)c2c1COC(C)(C)C2,-19.1%,-4.43%,11.9%,> 20.6 µM,-24.7%,
O=C(NC1CCS(=O)(=O)C1)c1c(NC(=O)C2COc3ccccc3O2)sc2c1CCCC2 (stereo not given),-20.8%,-18.5%,-9.79%,> 20.6 µM,,5.01 µM (active)
O=C(CSc1nnc(-c2ccco2)c(-c2ccco2)n1)Nc1ccccc1,3.29%,-3.07%,-9.01%,> 20.6 µM,-14.8%,
CN1C(=O)c2ccc(N(C)C)cc2C1=O,1.85%,-12.3%,1.02%,> 20.6 µM,14.5%,
O=C(NC1CCCCC1)Nn1c(-c2ccccc2)nc2ccccc2c1=O,-2.78%,-2.06%,13.2%,> 20.6 µM,1.48%,
COC(=O)/C(C#N)=C1/SC=C(C)N1c1ccccc1,1.21%,3.89%,4.42%,> 20.6 µM,-6.52%,
Cc1cc(Cl)ccc1OCC(=O)OC(C)C(=O)N(C)C (stereo not given),3.68%,17.7%,-3.58%,> 20.6 µM,-0.0413%,
Cc1cc(CC(=O)O)c(C)cc1CC(=O)O,11.9%,2.75%,2.12%,> 20.6 µM,5.91%,
Cc1ccc(-n2c(SCC(=O)NCc3ccco3)nc3nc4c(cc3c2=O)COC(C)(C)C4)cc1,-7.85%,-16.8%,-3.2%,> 20.6 µM,-23.6%,
CC(C)OCCCNc1ncnc2c1cnn2-c1ccccc1,-19.6%,12.4%,-0.244%,> 20.6 µM,-23.4%,
Cn1cc(Br)cc2nc(C(F)(F)F)nc1-2,-3.15%,-3.67%,3.32%,> 20.6 µM,2.94%,
CCOc1ccc(NC(=O)CSC2=C(C#N)C(c3ccc4c(c3)OCO4)CC(=O)N2)cc1 (stereo not given),-17.2%,-5.95%,-3.62%,> 20.6 µM,-0.0576%,
C=CC(O)Cc1c(C)n[nH]c1C (stereo not given),18.3%,4.36%,7.01%,> 20.6 µM,4.5%,
Cc1cccc(N2CC(=O)N(c3cccc(C)c3)CC2=O)c1,5.22%,5.99%,0.983%,> 20.6 µM,1.3%,
CCN(CC)CCNC(=O)c1ccccc1N,4.21%,-28.8%,6.63%,> 20.6 µM,10.3%,
CCOC(=O)C(CC(=O)O)N1CCCCC1 (stereo not given),4.69%,10.9%,3.36%,> 20.6 µM,11.2%,
O=C(C1CCCCC1)N1CCCn2c1nc1ccccc12,8.92%,-19.9%,4.38%,> 20.6 µM,6.44%,
O=c1cc(N2CCCCC2)nc2n1CCCS2,-18.5%,-21.5%,-10.2%,> 20.6 µM,,6.31 µM (active)
Cn1c2c(c(=O)n(C)c1=O)C(NC(=O)C(C)(C)C)(C(F)(F)F)C(=O)N2 (stereo not given),-5.62%,-2.4%,6.52%,> 20.6 µM,8.6%,
CCOC(=O)c1c(N)sc2c1CCC1C(=O)N(C3CCCCC3)C(=O)C21 (stereo not given),-12.9%,-2.94%,-6.61%,> 20.6 µM,-6.89%,
CCOc1ccc(/C(O)=C2/C(=O)C(=O)N(CCN(CC)CC)C2c2ccco2)cc1 (stereo not given),-1.27%,-3.29%,6.33%,> 20.6 µM,-14.8%,
CCC(=O)N(Cc1cccs1)C1CCOC(C)(C)C1 (stereo not given),-6.24%,-16.2%,-2.05%,> 20.6 µM,-1.46%,
CCCCOc1ccccc1C(=O)NCCCCCC(=O)O,10.2%,11.6%,2.29%,> 20.6 µM,8%,
COc1ccc(CCn2c(C)ccc2C)cc1OC,-3.97%,-16.3%,-7.94%,> 20.6 µM,-9.87%,
O=C(NC1(C(F)(F)F)C(=O)Nc2c1c(=O)[nH]c(=O)n2Cc1ccco1)C1CCCCC1 (stereo not given),-8.35%,-10.2%,-2.02%,> 20.6 µM,-5.1%,
